This passage reports inhibition results from PubChem BioAssay AID1274 (Emory University Molecular Libraries Screening Center, 2008).

Among all 220,000 compounds or so, about 1,100 (0.5%) were called active. Only a selection was taken, and actives are over-represented in it overall. Unmarked numbers belong to inactive results.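 Rule for the calls: active = inhibition above about 30% (limit read from the data); inactive = the rest.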

In the assay the target is Neutrophil cytosol factor 1 (Homo sapiens) (UniProt P14598). Kind of assay: blockers of p47phox binding to p22phox – biochemical, uHTS, NADPH oxidase regulatory subunit, primary screen (AID 1274).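 Note: 0% = p47phox with labelled peptide and 100% = labelled peptide alone.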 Particulars: p47phox/p22phox peptide binding, fluorescence polarization, 2 h; at 24.7 µM; hits give high values. In general terms: Fluorescence polarisation rises when a labelled molecule tumbles more slowly, as on binding a larger partner.
Chain of Neutrophil cytosol factor 1 (Homo sapiens) (P14598 whole entry, looked up): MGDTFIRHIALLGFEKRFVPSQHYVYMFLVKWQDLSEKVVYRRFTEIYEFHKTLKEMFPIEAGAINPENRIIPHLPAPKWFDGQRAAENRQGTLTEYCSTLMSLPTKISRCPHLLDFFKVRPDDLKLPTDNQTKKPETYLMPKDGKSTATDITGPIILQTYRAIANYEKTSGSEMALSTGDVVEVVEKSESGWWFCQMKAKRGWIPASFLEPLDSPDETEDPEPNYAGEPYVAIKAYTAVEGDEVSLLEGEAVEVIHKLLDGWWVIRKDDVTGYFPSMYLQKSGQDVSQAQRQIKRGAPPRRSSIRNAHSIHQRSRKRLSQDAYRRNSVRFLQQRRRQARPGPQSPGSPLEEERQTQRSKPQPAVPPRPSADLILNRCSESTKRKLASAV
By inhibition is commonly meant the relative decrease from the control value, in per cent. Regarding `COc1ccc(-c2noc(-c3cccc(OC)c3OC)n2)cc1OC`, the inhibition is -9.37%. Turning to `O=C(Cc1cccs1)Nc1nnc(SCc2ccc(F)cc2)s1`, the inhibition was -11.1%. Regarding `N#CC1=C(N)N(c2ccccc2)C2=C(C(=O)CCC2)C1c1ccccc1` (stereo not drawn), the inhibition is -23.4%. For the compound `O=C(/C=C/c1ccccc1)Nc1nnc(SCC(=O)c2ccc3ccccc3c2)s1`, the inhibition is -19.6%. `Cn1cnnc1SCC(=O)Nc1ccc(N2CCOCC2)cc1`: the inhibition was 50% (active).

Take `Cc1cc(C)cc(OCC(=O)Nc2ccc(S(=O)(=O)Nc3ccccn3)cc2)c1`: the inhibition was -4.16%. For `COc1cc(C2C(C(=O)Nc3ccc(F)cc3)=C(C)Nc3nc(CCCO)nn32)cc(OC)c1OC` (stereo not drawn) the value was 8.1%; for `O=C(Nc1ccc(S(=O)(=O)Nc2ncccn2)cc1)c1cncc(Br)c1`, -1.88%; for `Cc1ccc(-c2cc(C(=O)NCc3cn(C)nc3C)c3cc(Br)ccc3n2)cc1`, 31.9% (active). For `CC(C)CCN1NC2(CCC(C)CC2)NC1=S` (stereo not drawn) the value was -4.38%; for `CC(C)Oc1ccc(CC(=O)NNC(=S)Nc2ccc(Br)cc2)cc1`, -4.65%. For the compound `CC1=CC(C)(C)NC(=S)N1NC(=O)c1ccccc1Cl`, the inhibition was -1.05%. For `CN1/C(=C\C(=O)c2oc3ccccc3c2N)C(C)(C)c2ccccc21` the value was -9.12%; for `Cc1cc(=O)[nH]c(=S)[nH]1`, -3.01%. Then `CC(C)N1CCC(N2CCN(Cc3cccnc3)CC2CCO)CC1` (stereo not drawn), with -4.11%; and `COCCCNC(=S)N1CCCC(c2nc3cc(C)c(C)cc3[nH]2)C1` (stereo not drawn), with 33.6% (active); and `COc1ccc(NC(=O)CCN2CCCC2)c(OC)c1`, with -2.15%. Consider `COc1ccc2oc(N)c(C=O)c(=O)c2c1`, for which the inhibition is -6.85%. For the compound `COC(=O)CN1C(=O)N/C(=C/c2ccc(OC)c(C)c2OC)C1=O`, the inhibition is 5.97%.

`CN1CCN(S(=O)(=O)c2ccc(NC(=S)NC(=O)C3CC3)cc2)CC1`: the inhibition is 5.87%. Take `CC1Cc2ccccc2N1C(=O)CSc1nnc(C2CC2)n1C` (stereo not drawn): the inhibition was -12.6%. In the case of `O=C(CCc1ccccc1)Nc1ncc([N+](=O)[O-])s1`, the inhibition is 41.8% (active). For `COc1ccc(-c2ccnc(SCC(=O)N3CCOCC3)n2)cc1`, the inhibition was -7.88%.

Turning to `O=C(NCc1ccco1)C1CCCN1S(=O)(=O)c1ccccc1C(F)(F)F` (stereo not drawn), the inhibition is -2.26%.

On to `CCOc1cc(NC(=O)c2ccco2)c(OCC)cc1NC(=O)COc1ccccc1`, for which the inhibition is 35.5% (active). For `Cn1c(=O)c([N+](=O)[O-])c(Oc2ccccc2)c2ccccc21`, the inhibition was 0.11%. Take `Cc1c(C(=O)N(Cc2ccccc2)Cc2cccnc2)cnn1-c1ccc(F)cc1`: the inhibition was -0.45%. As to `Cc1ccnc(NS(=O)(=O)c2ccc(NC(=O)c3ccc(S(=O)(=O)N(C)C)cc3)cc2)n1`, the inhibition is 93.9% (active). Then `COCCN(C(=O)C(C)C)c1nnc(-c2ccc(C(C)(C)C)cc2)s1`, with -3.33%; and `CCOC(=O)N1CCN(CCC(=O)Nc2cc(OC)ccc2OC)CC1`, with 3.79%; and `CC1=C/C(=N\S(=O)(=O)c2ccccc2)C(C(C)C)=CC1=O`, with -6.28%. Regarding `COCCn1c(SCC(=O)Nc2cc(OC)ccc2OC)nc2c(c1=O)SC(C)C2` (stereo not drawn), the inhibition was -1.72%. On to `Cc1ccc(C)c(CSc2nc(-c3ccco3)nc3c2c(=O)n(C)c(=O)n3C)c1`, for which the inhibition is -1.58%.

Take `COc1ccc(C(=O)N(Cc2ccc(N(C)C)cc2)C2CCS(=O)(=O)C2)cc1` (stereo not drawn): the inhibition is -10.9%. With `Fc1ccccc1Cn1cnc(NC(=S)NCCc2ccccc2)n1`, the inhibition is 5.03%. Turning to `O=S(=O)(NN=C1CCCCCCC1)c1ccc(Br)cc1`, the inhibition was -8.52%.

With `O=C(Nc1ccc2c(c1)OCCO2)c1ccoc1`, the inhibition was -11.2%. Regarding `Cn1c(SCC(=O)OC2CCCCC2)nnc1-c1ccc(S(=O)(=O)N2CCCC2)cc1`, the inhibition is -1.77%. Regarding `COc1cc(OC)cc(-c2nc3nc(C)c(CCC(=O)NCc4ccco4)c(C)n3n2)c1`, the inhibition is -14.7%.

`COc1ccc2oc(-c3cccc(NC(=O)CSc4ccc(Cl)cc4)c3)nc2c1`: the inhibition was 152% (active). As for `O=C(NCc1cc(C(F)(F)F)cc(C(F)(F)F)c1)C1CC(c2cccc(F)c2)=NO1` (stereo not drawn), the inhibition is -5.46%. Take `CCc1ccc(-c2nn(-c3ccccc3)cc2CSC(=N)N)cc1`: the inhibition is 51% (active).

Regarding `CCCc1c(C(=O)O)cnn1-c1ccc(Cl)cc1`, the inhibition was -1.8%. Take `CC(C)Cc1nn2c(=O)cc(O)nc2s1`: the inhibition is -2.97%. In the case of `Oc1ccc2ccccc2c1N=Nc1nccs1`, the inhibition is 59.9% (active). In the case of `Cc1ccc(Cc2c(C)nc3nc(SCC(=O)NCCN4CCOCC4)nn3c2C)cc1`, the inhibition is 2.55%. For `COc1ccc(N2C(=O)CNC2=S)cc1` the value was 41.5% (active); for `CCOC(=O)N1CCN(C(c2cccnc2)c2ccc3cccnc3c2O)CC1` (stereo not drawn), 6.02%.

`O=c1[nH]c2cccnc2n1-c1ccc([N+](=O)[O-])cc1`: the inhibition is 3.76%. On to `O=C(O)CCc1nc2cc(Cl)ccc2n(Cc2ccccc2)c1=O`, for which the inhibition is -13.1%. As for `Oc1ccc2ccccc2c1C=Nc1ccccc1`, the inhibition was -17.1%. For the compound `OC(CN1C2=NCCCN2c2ccccc21)c1ccc(Br)cc1` (stereo not drawn), the inhibition is -5.7%. With `Cc1ccc2c(CC(=O)NCc3cccs3)coc2c1`, the inhibition is -14.7%. With `CCc1nnc(NC(=O)c2c(O)c3c([nH]c2=O)CCCC3)s1`, the inhibition is -3.43%.

As for `O=c1[nH]n(-c2ccc([N+](=O)[O-])cc2)c(=O)c2ccccc12`, the inhibition was 43.7% (active). Take `Cc1ccc(S(=O)(=O)N(CC(=O)NN=C2CCN(C)CC2)c2ccc(F)cc2)cc1`: the inhibition is 37.2% (active). For `CN(C)c1nc(=Nc2cccc(Cl)c2)ss1` the value was -21.8%; for `CC(=O)Nc1cccc(Oc2cc(C#N)c(C#N)cc2N2CCOCC2)c1`, -5.37%; for `COC(=O)Cc1c(O)ccn(Cc2cccc(C(F)(F)F)c2)c1=O`, -10.6%. For `O=C(COc1ccc2oc3c(c2c1)CCCC3)Nc1ccccn1`, the inhibition was 178% (active). As for `CCn1cc(C(=O)NCCCN2CCCCCC2)c(=O)c2cc(S(=O)(=O)N3CCc4ccccc4C3)ccc21`, the inhibition was -1.11%.

On to `Cc1cccc2cc(CN(Cc3cccs3)C(=S)NCc3ccco3)c(=O)[nH]c12`, for which the inhibition is -184%.

As for `O=c1[nH]c2ccccc2n2c(-c3ccccc3)nnc12`, the inhibition was 69.6% (active). As to `COc1ccccc1CC(=O)Nc1ccc(F)cc1F`, the inhibition was 6.55%. In the case of `CCCNC(=S)N1CCCC(c2nc3ccccc3[nH]2)C1` (stereo not drawn), the inhibition is -3.87%. In the case of `Cc1ccc(SCC(=O)c2cc(C)c(OC(=S)N(C)C)c(C)c2)cc1`, the inhibition was -4.09%. On to `COc1cccc(-c2nc3cc(C)ccc3o2)c1`, for which the inhibition is -18%. Consider `COc1ccccc1-n1ccnc1SCC(=O)NC(C)(C)C`, for which the inhibition was 130% (active). For `CCOC(=O)C1CCN(c2ncnc3c2oc2ccc(Br)cc23)CC1`, the inhibition is 48.6% (active).

For the compound `CCN(CC)CCn1cnc2c1c(=O)n(CCOC(=O)c1cc(OC)c(OC)c(OC)c1)c(=O)n2C`, the inhibition is -17%. Turning to `CC(=O)Nc1nc(C)c(-c2csc(Nc3ccc(S(N)(=O)=O)cc3)n2)s1`, the inhibition is -21.6%. Regarding `CCn1c(SCc2ccc(C)cc2)nnc1-c1nn(-c2ccccc2)ccc1=O`, the inhibition was -13%. On to `NNc1nc2c(Cl)cccc2s1`, for which the inhibition was -5.57%.

As to `Nc1nnnn1/N=C/c1cccs1`, the inhibition is -3.56%. As for `O=S1(=O)CC/C(=N\Nc2ccc(F)cc2)c2ccsc21`, the inhibition was -3.38%. For `O=C1CN(C(=O)CN2C(=O)NC3(CCCCC3)C2=O)c2ccccc2N1` the value was -8.11%; for `O=c1[nH]n2c(=O)c3c([nH]c2c1N=Nc1ccccc1)CCC3`, 5.2%; for `O=C1/C(=C/c2cccs2)SC(=S)N1C1CCS(=O)(=O)C1` (stereo not drawn), 136% (active). Regarding `Cc1ccc(S(=O)(=O)N(c2cccc(C)c2)C2CCS(=O)(=O)C2)cc1` (stereo not drawn), the inhibition is -5.65%. Then `COc1ccc(NC(=O)c2ccccc2CC[N+](=O)[O-])cc1`, with -4.4%. For `Oc1c(CN2CCN(c3ccc(F)cc3)CC2)cc(Cl)c2cccnc12` the value was 11.9%; for `COc1ccccc1P(=O)(c1ccccc1)c1ccccc1NC(C)=O` (stereo not drawn), 7.25%; for `Cc1noc(C)c1-c1nc(CSc2ccc(Cl)cc2)no1`, -18.6%. As for `CCOc1ccc(-n2c(O)c(/C=N/Nc3nnc(C)c(=O)[nH]3)c3ccccc3c2=O)cc1`, the inhibition was -44.3%. For the compound `O=C(CSc1ccc2nnc(-c3ccccc3)n2n1)N1CCCc2ccccc21`, the inhibition was 9.14%. Turning to `O=c1ccnc(Nc2ccc(Cl)cc2)[nH]1`, the inhibition is -15.2%. For `Cc1ccc(S(=O)(=O)NCC(C)NS(C)(=O)=O)cc1` (stereo not drawn), the inhibition was 4.29%. With `Cc1cc(=O)[nH]c(SCC(=O)N2c3ccccc3CC2C)n1` (stereo not drawn), the inhibition is 42.8% (active). On to `O=C(CSC(=S)N1CCCCC1)c1c(F)cccc1F`, for which the inhibition is -20.4%. For `C=CCC1(C#N)C(=S)NC(C)=C(C(=O)OCC)C1c1ccccc1` (stereo not drawn) the value was -0.89%. With `Cc1cc(C)c2nc(SCCC#N)nc(C)c2c1`, the inhibition is 1.52%. As for `OC(CNCc1ccc2c(c1)OCO2)COc1ccccc1` (stereo not drawn), the inhibition is -9.52%. For `Cc1ccccc1Nc1scc(-c2ccc(Br)cc2)[n+]1-c1ccccc1C`, the inhibition is -1.63%.

`CC(Oc1ccc(-c2ccccc2)c(F)c1)c1ccn(S(=O)(=O)c2cccc3ccccc23)n1` (stereo not drawn): the inhibition is 30.5% (active).

As to `CC1=C(C)C(=O)OC(C(C)C2CCC3C4CC=C5CC(OC6OC(COC7OC(CO)C(O)C(O)C7O)C(O)C(O)C6O)CC(O)C5(C)C4CCC23C)C1` (stereo not drawn), the inhibition was -3.03%. Take `CCN1CCN(CCNC(=O)c2ccc(/C=C3/Sc4ccccc4N(Cc4cccc(C)c4)C3=O)cc2)CC1`: the inhibition is 102% (active). Then `COc1ccc(Cl)cc1C(=O)NCc1cn(C)nc1C`, with -8.12%; and `COc1ccccc1C(=O)NN1C(=O)C2C3C=CC(O3)C2C1=O` (stereo not drawn), with -8.76%.
